Test results from PubChem BioAssay AID463173 (ICCB-Longwood Screening Facility, Harvard Medical School, 2010).
The campaign covered roughly 52,000 compounds. About 4,300 (8.3%) were called active. The entries come from a sample that favours actives as a whole. A number with no mark means an inactive call. No stated cut-off is given here; in the data, active means survival mostly below about 52% (no sharp cut-off); inactive means mostly above about 56%.

These compounds were tested on DeltatarO mutant (assay: growth inhibition of S. aureus wild type versus tarO mutant, primary screen, teichoic acid synthesis inhibitors, RN4220, OD600 (AID 463173)). Settings: OD600, 18 h, hits give low values, screened at 18.75 µg/mL (by protocol).

Row | Structure (SMILES) | survival
1 | O=C(Nc1ccc(F)cc1)Nc1csc2c1CCCC2 | 4% (active)
2 | CC(SCc1ccccc1)C(=O)NCc1ccccn1 (configuration not stated) | 77%
3 | CCOc1ccc(N2CC(c3nc4ccccc4n3Cc3cccc(Cl)c3)CC2=O)cc1 (configuration not stated) | 37% (active)
4 | Cc1nn(-c2ccccc2)c2sc(C(=O)Nc3ccc(Br)cc3)cc12 | 26% (active)
5 | Cc1ccc2cc3cc(C(=O)N4CCN(c5ccccc5)CC4)oc3nc2c1 | 61%
6 | Cc1cccc(-c2nc3c4ccccc4nc(NCCc4ccccc4)n3n2)c1 | 7% (active)
7 | Cc1cc(=O)oc2cc(OCC(=O)NCc3ccco3)ccc12 | 74%
8 | Cc1nc2c(c(SCC(=O)Nc3ccccc3C(F)(F)F)n1)CCC2 | 60%
9 | Oc1ccccc1-c1nc(/C=C/c2ccccc2Cl)nn1-c1ccccc1 | 14% (active)
10 | O=C(Nc1c2c(nn1-c1ccc(Cl)cc1)CS(=O)(=O)C2)c1ccc(Br)cc1 | 52% (active)
11 | CCCn1c(CNC(=O)c2ccc(F)cc2)nc2ccccc21 | 76%
12 | Cc1ccc(C(C)C)c(OCC(=O)NCC2(N(C)C)CCCCC2)c1 | 95%
13 | Cc1cccc(NC(=O)CN(C)S(=O)(=O)c2cnc[nH]2)c1C | 97%
14 | CCCc1cc(C(=O)Nc2c(C)nn(Cc3ccc(Cl)c(Cl)c3)c2C)no1 | 56%
15 | CCc1ccc(S(=O)(=O)c2nnn3c2nc(NCc2cccc(OC)c2)c2cc(Cl)ccc23)cc1 | 105%
16 | CC(C(=O)Nc1ccccc1C(=O)N1CCCC1)n1nnc2ccccc21 (configuration not stated) | 77%
17 | CCOc1ccc(-c2oc3ccc(C)cc3c(=O)c2O)cc1 | 91%
18 | COc1ccc(OC)c(NC(=O)Cn2c(CCC(=O)O)ccc2-c2ccccc2)c1 | 103%
19 | CCc1cccc(C)c1NC(=O)CN(C)S(=O)(=O)c1cccc2nsnc12 | 89%
20 | Cc1c(C(=O)N2CCCCCC2)c(S(=O)(=O)NCc2ccccc2)c(C)n1C | 77%
21 | O=C(Cc1ccc(F)cc1)NCCc1csc2nc(-c3ccc(Cl)cc3)nn12 | 95%
22 | CCOC(=O)Cn1c(=O)n(CC2CCCO2)c2nc(-c3ccccc3)nc(C(N)=O)c21 (configuration not stated) | 84%

Row | Structure (SMILES) | survival
23 | Cc1ccc(NS(=O)(=O)c2ccc(NC(=O)N3CCCC3)cc2)cc1C | 75%
24 | Cc1cc(NC2C3CC4CC(C3)CC2C4)n2ncnc2n1 (configuration not stated) | 105%
25 | COC(=O)c1sc2cccc(F)c2c1S(=O)(=O)Nc1cc(C)c(Cl)cc1OC | 89%
26 | Cc1ccc2oc(=O)c3cnn(CC(=O)N4CCN(c5ccc(F)cc5)CC4)c3c2c1 | 106%
27 | O=C(NCCN1CCN(c2ccccc2)CC1)Nc1ccccc1Br | 87%
28 | CCc1ccc(CNC(=O)c2ccc3c(c2)nc2n3CCCCC2)cc1 | 79%
29 | N#Cc1ccc(C(=O)N2CCN(c3nc4ccc(F)cc4s3)CC2)cc1 | 72%
30 | CN(C)c1ccc(CN(Cc2ccco2)C(=O)COc2ccc(F)cc2)cc1 | 91%
31 | Cc1cc(C)nc(N(C#N)Cc2ccccc2)n1 | 100%
32 | Cc1ccc(NC(=O)C2CCC(CNS(=O)(=O)c3cccc4nsnc34)CC2)c(Cl)c1 (configuration not stated) | 47% (active)
33 | Cc1ccc(-n2c(SCC(N)=O)nc3c(oc4ccccc43)c2=O)cc1 | 69%
34 | CCSc1ncc(Cl)c(C(=O)Nc2nnc(CC)s2)n1 | 72%
35 | CCOc1ccc(S(=O)(=O)N2CCC(N3CCN(Cc4ccc(C)cc4)C(=O)C3=O)CC2)cc1 | 77%
36 | Cc1ccc(SCC(=O)Nc2ccc3oc(-c4cccc(Cl)c4)nc3c2)cc1 | 72%
37 | COc1ccccc1NC(=O)c1c(NC(=O)c2cccs2)sc2c1CCC(C(C)(C)C)C2 (configuration not stated) | 139%
38 | O=C(C1CCCN(S(=O)(=O)c2cccc3nsnc23)C1)N1CCN(c2ccccc2Cl)CC1 (configuration not stated) | 107%
39 | CCOC(=O)c1ccccc1NC(=O)CCc1c(C)nc2ncnn2c1C | 87%
40 | Cc1cccc(OCc2nnc(SCC(=O)N3c4ccccc4CCc4ccccc43)o2)c1 | 99%
41 | COc1ccc(Br)cc1CNC(=O)C1CCCCN1S(=O)(=O)c1ccc(F)cc1 (configuration not stated) | 81%
42 | Cc1ccc(/C=C/c2onc(C)c2S(=O)(=O)N2CCC(C(=O)N3CCN(c4cccc(C)c4)C(C)C3)CC2)cc1 (configuration not stated) | 67%
43 | CCOC(=O)c1noc2ncn(CC(=O)O)c(=O)c12 | 54%
44 | COc1cc2nc(SCc3cccc(Cl)c3)n3nc(CCn4nc(C)cc4C)nc3c2cc1OC | 79%

Row | Structure (SMILES) | survival
45 | Cc1ccc(OC(=O)c2cc(-c3ccccc3)nc3ccc(C)cc23)cc1 | 49% (active)
46 | O=C(NCc1ccccc1)C(=O)NCC(c1ccc2c(c1)OCO2)N1CCOCC1 (configuration not stated) | 92%
47 | O=C(Cn1nnc(-c2cccc(C(F)(F)F)c2)n1)NCc1ccc(F)cc1 | 77%
48 | CCNC(=S)N1CCC(C(=O)c2ccc3c(c2)OCCO3)CC1 | 58% (active)
49 | O=C1CCSc2ccc(S(=O)(=O)Nc3cccc(C(F)(F)F)c3)cc2N1 | -2% (active)
50 | CC(=O)Nc1ccc(NC(=O)CCSCCc2ccccn2)cc1 | 135%
51 | CCOc1ccc(C2C(C(N)=O)=C(C)Nc3nc(-c4ccc(OC)cc4)nn32)cc1 (configuration not stated) | 87%
52 | COc1ccc(Nc2cc(C(=O)NCc3cccs3)c3ccccc3n2)cc1 | 131%
53 | O=C(CN1C(=O)CCSc2ccc(S(=O)(=O)N3CCCC3)cc21)Nc1cccc(F)c1 | 72%
54 | COc1ccc(C(=O)N(Cc2cc(OC)c(OC)c(OC)c2)CC2CCCO2)cc1 (configuration not stated) | 48%
55 | COc1ccc(OC)c(-c2cc(C(=O)NC(C)c3ccccc3)no2)c1 (configuration not stated) | -14% (active)
56 | CCN1CCN(c2ncc3c(n2)CCN(Cc2cc(F)cc(F)c2)C3)CC1 | 90%
57 | Cc1ccc2occ(CC(=O)N(Cc3ccc(Cl)cc3)C3CCS(=O)(=O)C3)c2c1 (configuration not stated) | 64%
58 | Cc1cc(-c2ccc(C)c(S(=O)(=O)N(Cc3cccs3)C(C)C)c2)on1 | 65%
59 | CCOC(=O)c1ccc(-c2ccc(C=C(C#N)C#N)o2)cc1 | 87%
60 | O=C(NCCc1ccccc1)C(=O)NCC(c1cccnc1)N1CCN(c2ccc(F)cc2)CC1 (configuration not stated) | 103%
61 | Cc1cc(C)n2c(Nc3ccccc3)c(-c3ccccc3)nc2n1 | 72%
62 | O=C(Nc1ccccc1[N+](=O)[O-])c1csnn1 | 73%
63 | CN(Cc1ccccc1)S(=O)(=O)c1ccc(F)c(C(=O)Nc2ccccc2C(F)(F)F)c1 | -5% (active)
64 | COc1ccc(CC(=O)Nc2sc3c(c2C(=O)Nc2ccccc2)CCCCC3)cc1 | 68%
65 | CC1C(=O)OC(c2ccccc2)C(C)(C)C1=O (configuration not stated) | 94%
66 | Cc1ccc(C)c(OCCn2c(-c3ccc(Cl)cc3)nc3ccccc3c2=O)c1C | 73%

Row | Structure (SMILES) | survival
67 | COc1ccc(C2c3c(-c4c(C)cc(C)cc4O)n[nH]c3C(=O)N2Cc2ccco2)cc1 (configuration not stated) | 0% (active)
68 | COc1cc(C(CC(=O)Nc2cc(C)ccn2)N2Cc3ccccc3C2=O)cc(OC)c1OC (configuration not stated) | 76%
69 | Cc1ccccc1-c1nc(CN2CCCC(C(=O)NCc3ccc(Cl)cc3)C2)c(C)o1 (configuration not stated) | 61%
70 | COc1cc(-c2nc3cc(Cl)ccc3o2)cc(OC)c1OC | 87%
71 | Cc1ccc(NC(=O)Cn2c(=O)n(Cc3ccco3)c(=O)c3ccccc32)cc1 | 78%
72 | O=C(CSc1nc2c(c(=O)[nH]1)CCC2)Nc1ccccc1F | 73%
73 | Cc1ccc(Cn2c(-c3ccccc3)nc3ccccc32)cc1 | -2% (active)
74 | O=C(CSc1ccccc1)Nc1c[nH]c(=O)[nH]c1=O | 78%
75 | CCN(CCCNC(=O)c1cc2cc3ccc(OC)cc3nc2s1)c1ccccc1 | 97%
76 | O=C1C2C(C(=O)N1CCO)C1C=CC2C12CC2 (configuration not stated) | 100%
77 | CC1=C(C(=O)Nc2ccc(F)cc2F)C2(CCCCCC2)OC1=O | 83%
78 | Cc1cn(C)c(CC(=O)Nc2cccc(Cl)c2C)c1C(=O)O | 99%
79 | CC(C(=O)NCc1ccco1)N1C(=O)c2ccccc2C1=O (configuration not stated) | 57%
80 | Cc1cccc(NC(=O)c2sc3cccc(Cl)c3c2Cl)c1 | 11% (active)
81 | CSc1ncc(C(=O)Nc2ccccc2C(=O)c2ccccc2)c(C)n1 | 64%
82 | CCc1ccc(CNC(=O)c2cc(-c3ccc(Br)s3)nc3ccccc23)cc1 | 60% (active)
83 | CCOC(=O)c1cc(-c2ccccc2)n(-c2cccc(C(=O)Nc3ccc(OC)cc3)c2)c1C | 83%
84 | CCOc1ccc(NC(=O)CN2C(=O)COc3ccc(S(=O)(=O)NC4CCCC4)cc32)cc1 | 73%
85 | Cc1ccc(C(=O)NCCSc2c(C)[nH]c3ccccc23)cc1C | 55%
86 | Cn1c(C=Nc2ccc(Cl)cc2)nc2ccccc21 | 83%
87 | CCCNC(=O)c1ccc2nc(CCc3ccccc3)oc2c1 | 78%
